Reference: paper PMC13083723 (Patterns, 2026)
About 190 (3.5%) of roughly 5,400 compounds showed an effect of 50% or more. Only a selection was taken, and strong results are over-represented in it overall.

The molecules below were run on Vero-E6 (assay: primary screen, phospholipidosis by LipidTOX staining; higher = more effect of the substance). Conditions: 10 µM.
Method in brief: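 Drug-induced phospholipidosis detected with HCS LipidTOX Red reagent in Vero-E6 cells. Compounds tested at 10 μM, with amiodarone (10 μM) as positive control and DMSO (0.1 v/v %) as vehicle.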

SMILES	result_ITMP
COc1ccc(-c2ccc3c(N4CCOCC4)nc(N4C[C@@H](C)O[C@@H](C)C4)nc3n2)cc1CO	1.47%
Cc1c(C(=O)Nc2ccc(N3C[C@@H](C)O[C@@H](C)C3)nc2)cccc1-c1ccc(OC(F)(F)F)cc1	-6.29%
COc1ccccc1N1CCN(CCCCN2C(=O)CCC2=O)CC1	6.62%
CCSc1ccc2c(c1)N(CCCN1CCN(C)CC1)c1ccccc1S2	59.1%
CC(N)Cc1c[nH]c2ccc(OCc3cccs3)cc12 (centres unmarked)	55.2%
CC(C)c1ccc(C(=O)c2cccs2)c(SCCCCCCCCN(C)C)n1	77%
C[C@H](Nc1ncnc2[nH]cnc12)c1cc2ccc(F)cc2nc1-c1ccccn1 [R4A_0002240_001 / SPE_A58947127]	4.77%
O=c1ccc2[nH]cc(C3=CCNCC3)c2[nH]1	-1.73%
CC(CN1c2ccccc2Sc2ccccc21)N(C)C (centres unmarked)	55.4%
O=C(N[C@H]1CN2CCC1CC2)c1ccc(Cl)cc1	-0.98%
O=C(NCCN1CCOCC1)c1ccc(Cl)cc1	-6.19%
Nc1ncnc2c1ncn2C1O[C@H](COP(=O)(O)OP(=O)([O-])OP(=O)([O-])O)[C@@H](O)[C@H]1O (some centres unmarked)	6.44%
CCOC(=O)OC(C)OC(=O)C1N2C(=O)C(NC(=O)[C@H](N)c3ccccc3)C2SC1(C)C (some centres unmarked)	-2.51%
O=C([O-])c1cc(/N=N/c2ccc(O)c(C(=O)[O-])c2)ccc1O	-2.29%
COc1cc(C(=O)N2CCC(N3CCN(C)CC3)CC2)ccc1Nc1ncc2c(n1)N(C)c1ccccc1C(=O)N2C	37.9%
CN1CCCN(C(c2ccccc2)c2ccc(Cl)cc2)CC1 (centres unmarked)	82.5%
C[C@@H]1N=C(N)NC(N(C)C)=N1	-2.11%
O=C([O-])CCCCCCCCC(=O)[O-]	-5.98%
O=C(CCCN1CCC(O)(c2ccc(Br)cc2)CC1)c1ccc(F)cc1	14.8%
COc1ccc(CCN(C)CCCOc2ccc(S(=O)(=O)c3c(C(C)C)c4ccccc4n3C)cc2)cc1OC	84.7%
O=C([O-])[C@@H](O)[C@@H](O)[C@H](O)[C@@H](O)C(=O)[O-]	-1.82%
CC(COc1ccccc1Cc1ccccc1)N1CCCCC1 (centres unmarked)	72%
O=C(O)c1cc(Oc2ccc([N+](=O)[O-])cc2)cc(Oc2ccc([N+](=O)[O-])cc2)c1	-1.17%
c1ccc(CNCc2ccc(CN3CCCNCCNCCCNCC3)cc2)nc1	-2%

SMILES	result_ITMP
Clc1ccc(N2CCN(Cc3c[nH]c4ncccc34)CC2)cc1	1.68%
CN(C(=O)Cc1ccc(Cl)c(Cl)c1)[C@H](CN1CCCC1)c1ccccc1	53.5%
CC(C)CCN1c2nc(Nc3cc(F)c(O)c(F)c3)ncc2N(C)C(=O)C1C (centres unmarked)	17.5%
C=C1/C(=C\C=C2/CCC[C@]3(C)[C@@H]([C@H](C)/C=C/C=C/C(O)(CC)CC)CC[C@@H]23)C[C@@H](O)C[C@@H]1O	-2.42%
CC(C)(O)c1ccccc1CC[C@@H](SCC1(CC(=O)[O-])CC1)c1cccc(/C=C/c2ccc3ccc(Cl)cc3n2)c1	3.69%
C=CCc1ccccc1OCC(O)CNC(C)C (centres unmarked)	12.1%
c1cc2c(cc1[C@H]1OC[C@H]3[C@@H]1CO[C@@H]3c1ccc3c(c1)OCO3)OCO2	-6.11%
CC1(C)CC[C@]2(NC(=O)C(C)(F)F)CC[C@]3(C)C(C(=O)C=C4[C@@]5(C)C=C(C#N)C(=O)C(C)(C)[C@@H]5CC[C@]43C)C2C1 (some centres unmarked)	-22.1%
CO[C@H]1C[C@H](O[C@H]2CC[C@@]3(C)[C@H](CC[C@@H]4[C@@H]3CC[C@]3(C)[C@@H](C5=CC(=O)OC5)[C@@H](OC(C)=O)C[C@]43O)C2)O[C@@H](C)[C@@H]1O	-2.23%
C[C@@H]1CCCN1CCc1cc2cc(-c3ccc(C#N)cc3)ccc2o1	66.8%
CC1(C)[C@H]2CC[C@@]1(C)[C@H](O)[C@@H]2O	-3.19%
COc1cc(N2CCC(N3CCN(C)CC3)CC2)ccc1Nc1ncc(Cl)c(Nc2ccccc2S(=O)(=O)C(C)C)n1	-2.93%
C=C(c1ccccc1OCc1cccc(Cl)c1)n1ccnc1	2.27%
CCN(CC)CCOC(=O)C(c1ccccc1)C1CCCCC1 (centres unmarked)	52%
COC(=O)N[C@H](C(=O)N1CCC[C@H]1c1ncc(-c2ccc3c(c2)O[C@@H](c2ccccc2)n2c-3cc3cc(-c4cnc([C@@H]5CCCN5C(=O)[C@@H](NC(=O)OC)C(C)C)[nH]4)ccc32)[nH]1)C(C)C	3.24%
C=C1C(=O)O[C@H]2[C@H]1CC/C(C)=C/CC[C@@]1(C)O[C@@H]21 [R4A_0002204_002 / SPE_K34851558]	16.6%
CCn1c(=O)/c(=C2\Sc3ccccc3N2C)s/c1=C/c1cccc[n+]1CC	-7.97%
C[C@@H]1CN(CC(=O)Nc2ccc3c(c2)Cc2cccc(-c4cc(=O)cc(N5CCOCC5)o4)c2S3)C[C@H](C)O1	4.24%
C[N+]1(C)[C@@H]2C[C@@H](OC(=O)C(O)(c3cccs3)c3cccs3)C[C@H]1[C@@H]1O[C@@H]12	-2.59%
Cc1c(CN(C)C(=O)/C=C/C2=CNC3=NC(=O)CCC3=C2)oc2ccccc12	-2.49%
CC(C)N1CCN(c2ccc(C(=O)c3c(-c4ccc(O)cc4)sc4cc(O)ccc34)cc2)CC1	-7.16%
C[C@@H]1CN(CCCn2c3ccccc3c3ccccc32)C[C@H](C)N1	99.9%
NCC(O)(CS(=O)(=O)O)c1ccc(Cl)cc1 (centres unmarked)	-4.58%
